We go through 30 sequences from publication PMC9838217, “Structure of SALL4 zinc finger domain reveals link between AT-rich DNA binding and Okihiro syndrome”.

Residue numbers refer to the chain shown, from its start.

What all share (experiment): HT-SELEX; high values mean tight binding
What all share (conditions): protein: recombinant; vector His6-GST; dsDNA, one strand shown

For one assay, the target named is T1, SALL4 ZFC4 WT (HT-SELEX) (Mus musculus, UniProt Q8BX22 870-940).
T1 sequence: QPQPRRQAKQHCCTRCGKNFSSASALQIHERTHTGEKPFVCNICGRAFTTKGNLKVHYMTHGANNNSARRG
The gist of the method:
(§1)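 Binding signal is expressed as fold change in each canonical k-mer's read fraction over the initial random library. To obtain it, 1 µg of purified recombinant mouse SALL4 zinc finger cluster 4 (residues 870–940) was incubated for 10 min at room temperature with library DNA (1.5 µg first cycle, 200 ng later cycles) in 100 µl of 10 mM Tris–HCl pH 7.5, 50 mM NaCl, poly(dI-dC) and DTT. Ni2+ bead-captured complexes went through washing, PCR amplification and reselection for up to 6 cycles, in triplicate, before MiSeq sequencing and scanning for 6-mers.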

Assay [1] concerns the target T2, SALL4 ZFC4 R900W (HT-SELEX) (Mus musculus, UniProt Q8BX22 870-940, R900W).
T2 sequence: T1 sequence with R31W
The gist of the method: as §1

For assay [2], the target named is T3, SALL4 ZFC4 G921D (HT-SELEX) (Mus musculus, UniProt Q8BX22 870-940, G921D).
T3 sequence: T1 sequence with G52D
The gist of the method:
as §1

In the case of CCTAGA, the figures for the binding signal (with SALL4 ZFC4 WT (HT-SELEX); in assay [1]; in assay [2]) were 0.844 ± 0.0425 fold-change vs cycle 0, 0.937 ± 0.0552 fold-change vs cycle 0 and 0.97 ± 0.04 fold-change vs cycle 0, respectively.
On the same counts, the results for ATTAGG are 1.38 ± 0.0909 fold-change vs cycle 0, 1.48 ± 0.0913 fold-change vs cycle 0 and 1.4 ± 0.0983 fold-change vs cycle 0.
On the same counts, the results for CCATCA are 0.823 ± 0.0184 fold-change vs cycle 0, 0.957 ± 0.0265 fold-change vs cycle 0 and 0.949 ± 0.0116 fold-change vs cycle 0.
On the same counts, the results for CATAAG are 1.63 ± 0.0634 fold-change vs cycle 0, 1.59 ± 0.055 fold-change vs cycle 0 and 1.45 ± 0.0676 fold-change vs cycle 0.
In the case of CAGGTA, the figures for the binding signal (in the assay with SALL4 ZFC4 WT (HT-SELEX); in assay [1]; in assay [2]) were 0.825 ± 0.0117 fold-change vs cycle 0, 0.927 ± 0.0176 fold-change vs cycle 0 and 0.973 ± 0.0448 fold-change vs cycle 0, respectively.
For AGTAAC, in that order: 1.458 ± 0.009 fold-change vs cycle 0, 1.62 ± 0.0372 fold-change vs cycle 0 and 1.49 ± 0.109 fold-change vs cycle 0.
For the sequence ATCAAC, the binding signal with SALL4 ZFC4 WT (HT-SELEX) turned out to be 1.34 ± 0.0602 fold-change vs cycle 0; in assay [1], 1.45 ± 0.0864 fold-change vs cycle 0; in assay [2], 1.42 ± 0.0753 fold-change vs cycle 0.
On the same counts, the results for ACTGGG are 0.468 ± 0.0365 fold-change vs cycle 0, 0.547 ± 0.0062 fold-change vs cycle 0 and 0.615 ± 0.0193 fold-change vs cycle 0.
Consider TATCAA, for which the binding signal in the assay with SALL4 ZFC4 WT (HT-SELEX) is 2.32 ± 0.148 fold-change vs cycle 0; in assay [1] it was 2 ± 0.128 fold-change vs cycle 0; in assay [2], 1.87 ± 0.178 fold-change vs cycle 0.
With AAAATC, the binding signal with SALL4 ZFC4 WT (HT-SELEX) was 1.66 ± 0.102 fold-change vs cycle 0; in assay [1], 1.58 ± 0.0564 fold-change vs cycle 0; in assay [2] it was 1.53 ± 0.0679 fold-change vs cycle 0.
As for ACGACA, the binding signal with SALL4 ZFC4 WT (HT-SELEX) was 0.543 ± 0.0412 fold-change vs cycle 0; in assay [1], 0.639 ± 0.0243 fold-change vs cycle 0; in assay [2], 0.747 ± 0.0208 fold-change vs cycle 0.
ACCCCT: the results for the binding signal (in the assay with SALL4 ZFC4 WT (HT-SELEX); in assay [1]; in assay [2]) were 0.522 ± 0.0409 fold-change vs cycle 0, 0.619 ± 0.0154 fold-change vs cycle 0 and 0.676 ± 0.0257 fold-change vs cycle 0, respectively.
On the same counts, the results for CAGTGC are 0.318 ± 0.0186 fold-change vs cycle 0, 0.355 ± 0.00797 fold-change vs cycle 0 and 0.491 ± 0.0442 fold-change vs cycle 0.
Regarding ATACTC, the binding signal with SALL4 ZFC4 WT (HT-SELEX) came to 1.45 ± 0.0421 fold-change vs cycle 0; in assay [1] it was 1.5 ± 0.0712 fold-change vs cycle 0; in assay [2] it was 1.44 ± 0.097 fold-change vs cycle 0.
For the sequence GTAGGA, the binding signal in the assay with SALL4 ZFC4 WT (HT-SELEX) was 0.827 ± 0.0404 fold-change vs cycle 0; in assay [1] it was 0.946 ± 0.029 fold-change vs cycle 0; in assay [2] it was 0.948 ± 0.0466 fold-change vs cycle 0.
For ACGAAC, the figures for the binding signal (with SALL4 ZFC4 WT (HT-SELEX); in assay [1]; in assay [2]) were 0.667 ± 0.0536 fold-change vs cycle 0, 0.807 ± 0.0318 fold-change vs cycle 0 and 0.861 ± 0.0438 fold-change vs cycle 0, respectively.
On the same counts, the results for ATTGAC are 1.17 ± 0.0362 fold-change vs cycle 0, 1.31 ± 0.032 fold-change vs cycle 0 and 1.3 ± 0.0284 fold-change vs cycle 0.
For AATGCC, in that order: 0.502 ± 0.015 fold-change vs cycle 0, 0.5601 ± 0.00429 fold-change vs cycle 0 and 0.704 ± 0.0636 fold-change vs cycle 0.
On to AGGGTC, for which the binding signal in the assay with SALL4 ZFC4 WT (HT-SELEX) was 0.434 ± 0.029 fold-change vs cycle 0; in assay [1], 0.524 ± 0.0447 fold-change vs cycle 0; in assay [2] it was 0.649 ± 0.0851 fold-change vs cycle 0.
CCTGCA: the binding signal with SALL4 ZFC4 WT (HT-SELEX) was determined as 0.34 ± 0.0217 fold-change vs cycle 0; in assay [1] it was 0.407 ± 0.0271 fold-change vs cycle 0; in assay [2] it was 0.515 ± 0.0759 fold-change vs cycle 0.
For CAGCTC, in that order: 0.332 ± 0.0301 fold-change vs cycle 0, 0.394 ± 0.00722 fold-change vs cycle 0 and 0.526 ± 0.0361 fold-change vs cycle 0.
On the same counts, the results for AAACTA are 1.88 ± 0.106 fold-change vs cycle 0, 1.85 ± 0.13 fold-change vs cycle 0 and 1.68 ± 0.169 fold-change vs cycle 0.
For AGTGAG, in that order: 0.933 ± 0.017 fold-change vs cycle 0, 1.03 ± 0.0394 fold-change vs cycle 0 and 1.05 ± 0.0473 fold-change vs cycle 0.
As to AAGGAC, the binding signal stood at 0.805 ± 0.0174 fold-change vs cycle 0 with SALL4 ZFC4 WT (HT-SELEX), 0.941 ± 0.0375 fold-change vs cycle 0 in assay [1] and 0.9757 ± 0.00429 fold-change vs cycle 0 in assay [2].
Consider GACCAC, for which the binding signal stood at 0.381 ± 0.00949 fold-change vs cycle 0 with SALL4 ZFC4 WT (HT-SELEX), 0.448 ± 0.0299 fold-change vs cycle 0 in assay [1] and 0.55 ± 0.0669 fold-change vs cycle 0 in assay [2].
As to CTAAAA, the binding signal in the assay with SALL4 ZFC4 WT (HT-SELEX) was determined as 1.62 ± 0.0677 fold-change vs cycle 0; in assay [1] it was 1.63 ± 0.131 fold-change vs cycle 0; in assay [2], 1.51 ± 0.106 fold-change vs cycle 0.
On the same counts, the results for ATCTAA are 2.02 ± 0.105 fold-change vs cycle 0, 2.01 ± 0.101 fold-change vs cycle 0 and 1.83 ± 0.191 fold-change vs cycle 0.
For ACGCAT, in that order: 0.526 ± 0.0513 fold-change vs cycle 0, 0.556 ± 0.0269 fold-change vs cycle 0 and 0.714 ± 0.0322 fold-change vs cycle 0.
For AATGTA, in that order: 2.02 ± 0.0563 fold-change vs cycle 0, 1.99 ± 0.0939 fold-change vs cycle 0 and 1.76 ± 0.157 fold-change vs cycle 0.
With ACTCCG, the binding signal with SALL4 ZFC4 WT (HT-SELEX) turned out to be 0.4 ± 0.00858 fold-change vs cycle 0; in assay [1] it was 0.466 ± 0.0288 fold-change vs cycle 0; in assay [2] it was 0.594 ± 0.0678 fold-change vs cycle 0.
